From PubChem
Rows were chosen to be rich in hits. Some 6.7% of all compounds tested hit in one or more screens of this group.
KB-V1 MDR tox: qHTS assay for MDR1-selective chemotherapeutics: Primary screen using the drug-selected MDR subline cells KB-V1. hit rate 3.4% among 400,000. KB-V1 MDR cells viability, CellTiter-Glo, 72 h. Potency, µM (highest dose often 46.1 µM), usual class: cytotoxic; also: % is scaled to controls: 0 for no effect and ±100 for the full control effect; nearly all actives have a fitted effect of over 60% in size
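Following 72 h at 37 degrees C with compound, KB-V1 cell viability was read by CellTiter-Glo luminescence, medium being phenol-red-free DMEM plus 10% FBS; concentration-response parameters came from normalized, curve-fitted qHTS data.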
MCF10A rerep: A quantitative high throughput screen for small molecules that induce DNA re-replication in MCF 10a normal breast cells | MCF 10A DNA re-replication, Hoechst nuclear intensity, 48 h | Potency, µM (top dose mostly 46.1 µM), for inactives: at the highest dose activity, positive = re-replication, actives largely listed as activators | hit rate 2.9% among 350,000 | AID 624296, 2012; also: % of control where 0% means no effect; nearly all actives have a fitted effect of over 50% in size
SW480 rerep: A quantitative high throughput screen for small molecules that induce DNA re-replication in SW480 colon adenocarcinoma cells; hit rate 1.8% among 340,000; AID 624297, 2012; Potency, µM (series often up to 46.1 µM), inactives show top-dose re-replication activation, usual class: activators; SW480 DNA re-replication, Hoechst DNA content imaging, 48 h; also: % of control where 0% means no effect; nearly all actives have a fitted effect of over 55% in size
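Image-based DNA-content assay: after two days of treatment, nuclei were labelled with the DNA dye Hoechst and imaged, and hits were compounds raising the count of nuclei showing high fluorescence intensity.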
PINK1 modulator: A Quantitative High throughput Screen to Identify Chemical Modulators of PINK1 Expression; hit rate 0.2% among 410,000; PINK1 immunofluorescence, high-content cytometry, 24 h; Potency, µM (doses to about 76.6 µM), for inactives: at the top dose activation (PINK1 increase), actives largely listed as activators; AID 624263, 2012; active = well fitted activation curve with a large enough effect; inconclusive = small, poorly fitted or top-dose-only effect; cell line not stated here; also: % of control where 0% means no effect; nearly all actives have a fitted effect of over 65% in size
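Stable cell line treated 24 h with compounds at 5 concentrations (CCCP controls), then fixed and immunostained for PINK1 plus nuclear and cell stains; PINK1 immunofluorescence quantified by laser-scanning microplate cytometry.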
KB-3-1 tox: qHTS assay for MDR1-selective chemotherapeutics: Primary screen using the parental adenocarcinoma cell KB-3-1; Potency, µM (series often up to 46.1 µM), hits mostly cytotoxic; AID 1347075, 2019; KB-3-1 viability, CellTiter-Glo ATP luminescence, 72 h; hit rate 1.4% among 400,000; also: % is scaled to controls: 0 for no effect and ±100 for the full control effect; nearly all actives have a fitted effect of over 60% in size
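Screening of KB-3-1 cells (DMEM, 10% FBS, phenol-red free) ran from lowest to highest compound concentration; after 72 h at 37 °C viability was read luminescently and curves fitted.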
The depositor's hits bear a star; i = inactive; ? = inconclusive; nt = no result shown; ! = a repeat was not active; [ ] = another dose, or the depositor's remark. Unless noted, calls follow the shape of the dose curve; as a rule, active = well fitted curve in the direction sought with a large enough effect; inconclusive = small, poorly fitted or top-dose-only effect, or another doubt; inactive = no such curve, though single readings can be large; an effect the other way counts as inactive or inconclusive. Potency is read from the fitted curve at half-maximal effect.

SMILES	KB-V1 MDR tox	MCF10A rerep	SW480 rerep	PINK1 modulator	KB-3-1 tox
COc1ccc(CNn2c(-c3cccc(C)c3)nc3ccccc3c2=O)cc1OC	23µM*	0%	-1%	1%[38.3 µM]	i
COc1ccccc1CNn1c(-c2cccc(C)c2)nc2ccccc2c1=O	23µM*	14%	-4%	0%[38.3 µM]	i
C(=N\NC1=Nc2cccc3cccc1c23)/c1ccccc1	i	?	3%	5%	i
COc1ccc(S(=O)(=O)NCC2CCCN(Cc3cccc(C(C)=O)c3)C2)cc1 (configuration not stated)	i	?	-1%	-1%	i
CSC1=C(C#N)C(C)C2=C(CC(C)(C)CC2=O)N1 (configuration not stated)	23µM*	-1%	1%	0%	?
Cc1nn(Cc2ccc(F)cc2)c(C)c1NC(=O)c1cnn2c1NC(c1cccs1)CC2C(F)(F)F (configuration not stated)	21µM*	9%	3%	0%[38.3 µM]	i
COc1ccc(CCNS(=O)(=O)c2ccc(N3CCCC3=O)cc2)cc1	i	?	0%	-2%	i
COc1ccc(C)cc1NC(=O)N1CCN(c2nnc(C)c3c(C)n(-c4ccccc4)nc23)CC1	i	nt	nt	28µM*	i
O=C(CSc1nnc(C2CC2)n1CC1CCCO1)Nc1ccc(Cl)cc1 (configuration not stated)	i	1%	3%	2%	i
Cc1c(C(=O)OCC(=O)N(C)c2ccccc2)oc2ccccc12	nt	3%	11%	2%	nt
O=[N+]([O-])c1cc(S(=O)(=O)NCCCN2CCOCC2)ccc1Cl	i	16µM*	?	-1%	i
COc1ccc(N2C(=O)CC2(/C=C/c2ccccc2OC)C(=O)NC2CCCC2)cc1 (configuration not stated)	3.7µM*	-2%	1%	1%	?
COc1ccccc1Nc1nc(-c2c(C)nc3ncccn23)cs1	7.3µM*	9%	?	5%	?
Cc1c(C(=O)O)[nH]c2ccc([N+](=O)[O-])cc12	i	-5%	-9%	-1%	i
CCOC(=O)N1CCN(C(=O)/C(=C/c2ccc(N(C)C)cc2)NC(=O)c2ccccc2)CC1	i	1%	-1%	0%	i
CCN(CC)c1ccc(NC(=O)c2ccccc2F)cc1S(=O)(=O)Nc1ccccc1OC	9.2µM*	2%	-79%	0%	i
C[C@@H]1CCCCCCCCC(=O)OCCN(C(=O)OC(C)(C)C)[C@H](C)CCCCCCCCC(=O)OCCN(C(=O)OC(C)(C)C)[C@H](C)CCCCCCCCC(=O)OCCN1C(=O)OC(C)(C)C	i	21%	6%	-1%	i
Cc1nn(C(=O)c2cccc([N+](=O)[O-])c2C)c(C)c1S(=O)(=O)N1CCOCC1	i	nt	nt	1%	i
CC(C(=O)N1CCc2ccccc21)N1CCc2ccccc2C1 (configuration not stated)	15µM*	7%	1%	-1%	i
CCCCn1c(=O)nc2n(-c3ccc(F)cc3)c3ccccc3cc-2c1=O	nt	nt	nt	1%	nt
CC1(C)C(=O)N(c2ccccc2)C1c1ccccc1O (configuration not stated)	i	7.3µM*	?	6%	?
Cc1ccc(NC(=O)CSc2nc3ccccc3nc2N2CCOCC2)cc1	18µM*!	11%	?	0%	i
O=C(N/N=C/C=C\c1ccccc1[N+](=O)[O-])c1ccco1	i	?	26µM*	2%	i
CCOc1ccc(CNC(=O)CN2C(=O)CSc3c2c(C)nn3-c2ccccc2)cc1	i	nt	nt	7%	i
COCCCNC(=O)c1cccc(NC(=O)c2ccccc2)c1	?	?	-16%	0%	i
C=CCn1c(O)c(N=NC(=O)CNC(=O)c2ccco2)c2ccccc21	?	18µM*	16µM*	6%	?
Cc1c(C(=O)NCC2CCCN(C)C2)cnn1-c1ncc2c(n1)-c1ccccc1CCC2 (configuration not stated)	nt	nt	nt	1%	nt
